The list is not random: actives were taken first. Their share in the collection is about 4.6%.
VACV mCherry inh = vaccinia inhibition (mCherry reporter); Vaccinia virus mCherry reporter infection, fluorescence; Potency, µM (highest dose often 36.5 µM), for inactives: at the top dose activity change, negative = inhibition, most hits filed as inhibitors; hit rate 0.63% among 310,000; AID 720579; calls by dose curve; tested in A549 cells; further: nearly all actives have a fitted effect of over 35% in size
LASV entry inh = inhibitors of Lassa virus binding or cell entry; hit rate 1.2% among 300,000; Potency, µM (series often up to 37.9 µM), for the others: top-dose activity change, negative = inhibition, most hits filed as inhibitors; Lassa virus pseudotype entry inhibition, cell reporter; calls by dose curve; tested in HEK293 cells; further: nearly all actives have a fitted effect of over 50% in size
Marburg entry inh = Marburg virus entry inhibition | Marburg virus pseudotyped entry inhibition, cell reporter | hit rate 1.8% among 300,000 | Potency, µM (series often up to 37.8 µM), for the others: at the top dose activity change, negative = inhibition, usual class: inhibitors; calls by dose curve; tested in HEK293 cells
VACV Venus inh = inhibitors of vaccinia virus (Venus reporter); hit rate 0.46% among 330,000; Potency, µM (top dose mostly 36.5 µM), for inactives: at the highest dose activity change, negative = inhibition, usual class: inhibitors; AID 720580; Vaccinia virus Venus reporter expression, fluorescence; calls by dose curve; tested in A549 cells; further: nearly all actives have a fitted effect of over 30% in size
HCV inh = blocks hepatitis C virus; Huh7.5.1 HCVcc-Cre infection, luciferase reporter, 44 h; Potency, µM (series often up to 41.8 µM), for the others: at the highest dose activity change, negative = inhibition, hits mostly inhibitors; hit rate 3.4% among 340,000; AID 651820; active means well fitted inhibition curve with a large enough effect; inconclusive means small, poorly fitted or top-dose-only effect, or another doubt; inactive means no such curve, though single readings can be large or run the other way
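Seed cells (1,000/well) for 4 h; treat with compound and infect with HCVcc-Cre, moi about 0.5. Incubate 44 h, then detect luciferase activity.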
The depositor's hits bear a star; i = inactive; ? = inconclusive; . = no result given; ! = not confirmed by another sample; [ ] = remark or other dose. On the % scale 0 is the no-effect control and ±100 the full control effect; potency means the concentration at half of the fitted maximal effect.

SMILES	VACV mCherry inh	LASV entry inh	Marburg entry inh	VACV Venus inh	HCV inh
COc1ccc2c(c1)CCC1C2=NN(/C(C)=C/C(C)=O)C1c1cccc(F)c1 (centres undefined)	-27.1%	0.0%	?	-25.5%	11.2µM*
CC(C)C(c1nnnn1Cc1ccc(F)cc1)N1CCN(Cc2ccc3c(c2)OCO3)CC1 (centres undefined)	.	?	12.6µM*	?	?
CCCN(CCC)CCNC(=O)C1CCN(Cc2nc(-c3ccc(Cl)cc3)oc2C)CC1	.	?	10.3µM*	.	0.794µM*
Cc1ccc(-n2c(N)c(C(=O)Nc3c(C)n(C)n(-c4ccccc4)c3=O)c3nc4ccccc4nc32)cc1	-27.1%	17.1%	?	-9.4%	11.2µM*
COc1cc(/C=C/C(=O)OCC(=O)c2ccc(OC(F)F)cc2)ccc1O	-18.6%	?	-37.8%	-7.5%	10µM*
COc1ccc(NC(=O)COc2ccccc2C(N)=O)cc1S(=O)(=O)N1CCCCC1	-14.7%	.	.	-15.7%	.
CC(=O)c1cccc(NC(=O)CSc2ccc(-c3ccco3)nn2)c1	-20.4%	-2.8%	-27.0%	-8.9%	?
O=S(=O)(NCCc1nnc2ccc(SCc3cccc(Cl)c3)nn12)c1ccccc1	-18.2%	-9.2%[46.1 µM]	.	-11.3%	.
COC(=O)C(Cc1cc(Br)c(OC)c(Br)c1O)=NO	.	.	-16.0%[14.2 µM]	.	.
NCC(c1ccccc1)(c1ccccc1)c1ccccc1	-22.5%	0.5%	7.94µM*	-25.9%	-21.5%
C=CC(=O)Nc1ccc(N(C)c2ccnc(Nc3ccc(N4CCN(C)CC4)cc3)n2)cc1	6.31µM*	.	.	7.94µM*	?
COc1ccc(CN2CCOc3ccc(CN4CCN(CCO)CC4)cc3C2)c2ccccc12	-20.0%	.	.	-11.6%	.
CC12C=C(C=Cc3ccccc3)C(C)(C1)C(c1ccccc1)CC2=O (centres undefined)	.	.	-4.1%[14.2 µM]	.	.
O=C(OCC(=O)N1CCc2ccccc21)c1c2c(nc3ccccc13)CCCC2	?	?	?	?	2µM*
O=C(CCCC(=O)N/N=C\c1ccccn1)N/N=C\c1ccccn1	-2.6%	4.1%	-0.3%	-6.8%	6.8%
C[C@H](Cc1ccc(O)c(O)c1)[C@@H](C)Cc1ccc(O)c(O)c1	-17.1%	?	14.1µM*	-21.6%	.
CCC(N)C(O)c1ccc(O)c(O)c1 (centres undefined)	-4.6%	.	.	-5.1%	.
CC(C)Cn1c(SCC(=O)N2CCCc3ccccc32)nc2ccccc2c1=O	12.0%	?	?	-9.9%	?
CCOC(=O)CSC1=C(C#N)[C@H](c2ccc(OC)cc2)C2=C(CC(C)(C)CC2=O)N1	.	.	-12.6%	.	.
CCOC(=O)Nc1sc2c(c1C(=O)OCC)CCC2	.	7.6%	15.7%	.	-26.0%
COc1ccc(CCNc2ncnc3cc(OC)c(OC)cc23)cc1OC	i	?	?	-21.4%	10µM*
COc1cc(=O)n2c(c1C(=O)NC(C)c1ccco1)CCN(C(=O)c1ccc3c(c1)OCCO3)CC2 (centres undefined)	-7.8%	.	.	-5.8%	.
COc1cc2[nH]c(=S)nc(NCc3cccs3)c2cc1OC	i	-2.7%	-7.7%[46.1 µM]	0.7%	25.1µM*
Cc1ccc(-c2noc(CCC(=O)Nc3cccc(C(=O)NC4CC4)c3)n2)cc1	i	.	.	-9.7%	.
Cc1cccc(CNC(=O)c2cnn(-c3nccc(-c4ccccc4F)n3)c2C)n1	-10.2%	.	.	-0.6%	.
SMILES	VACV mCherry inh	LASV entry inh	Marburg entry inh	VACV Venus inh	HCV inh
Fc1ccc(Cn2ccc(-c3cnc(-c4ccccc4)s3)n2)cc1	.	-25.8%	?	?	10µM*
CCn1c(=NC(=O)c2ccc3c(c2)OCCO3)sc2c(C)ccc(OC)c21	-6.5%[7.34 µM]	15.4%[46.1 µM]	.	-3.8%[7.34 µM]	.
N#CC1=C(N)OC2=C(C(=O)CCC2)[C@@H]1CCc1ccccc1	.	.	10.8%[46.1 µM]	.	.
COc1ccc(/C=N/NC(=S)Nc2ccccc2)cc1COc1ccc(F)cc1F	i	1.64µM*	?	-18.4%	?
CCN(CC(=O)Nc1c(F)cccc1F)C(=O)c1cc(S(=O)(=O)N(CC)CC)ccc1N1CCCCC1	-10.6%	?	-11.1%[46.1 µM]	-12.7%	-2.5%
CC(=NNC(=S)N(Cc1ccccn1)Cc1ccccn1)c1cnccn1	1.41µM*	2.82µM*	?	3.55µM*	?
O=C(Nc1cc(Cl)ccc1O)c1snnc1-c1ccccc1	.	?	?	.	17.8µM*
Cc1ccc(S(=O)(=O)N(C)C[C@@H]2Oc3ccc(NS(C)(=O)=O)cc3CC(=O)N([C@H](C)CO)C[C@@H]2C)cc1	-1.7%	.	.	-9.2%	2.82µM*
